Source: PubChem BioAssay (several laboratories)
CR mimetic SO = caloric restriction mimetics inhibiting age-related superoxide in yeast | 330,000 compounds, 0.18% hits | S. cerevisiae aged cells, superoxide DHE fluorescence; hits give low values | superoxide response (% of plate mean), % at 10 µM;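 active means superoxide response under a set limit, about three screen SD below normal, cut at about 65% in these data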;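 further: yeast aged for seven days with compound at 30 °C before DHE staining; 100% = average MFI of all compound-treated wells on the plate with controls excluded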
PLC-beta3 inh = PLC-beta3 (human) inhibition, primary screen | Purified PLC-beta3, fluorogenic substrate, fluorescence | Q01970 | AID 720704 | 370,000 compounds, 0.18% hits | inhibition, % at 12.2 µM; in the data active means inhibition above about 11%;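 further: 0% = median of compound wells on plate and 100% = full blocker control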
PLCg1 inh = blocks human PLC-gamma1 enzyme activity | purified PLC-gamma1, fluorogenic substrate, fluorescence | inhibition, % at 12.2 µM | 370,000 compounds, 0.84% hits; in the data active means inhibition above about 9.5%
HIF activator = HIF pathway transcriptional activation; U2OS HRE-luciferase reporter, luminescence; normalized: DMSO 0%, desferrioxamine 100%; activation, % at 7.5 µM (by protocol); 300,000 compounds, 0.32% hits; AID 1910;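 active means mean activation of at least 10% of the iron chelator positive control signal, with at least half of replicates also reaching 10%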
HGIII-sPLA2 inh = Inhibits HGIII-sPLA2 liposome hydrolysis, primary screen; Q9NZ20; QFRET BODIPY PC-A2 liposome hydrolysis, fluorescence; inhibition, % at 12.2 µM; 370,000 compounds, 0.56% hits; AID 743126;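 active means inhibition above mean plus 3 SD of compounds lying within the high and low control bounds, cut at about 19% in these data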;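 further: 0% = median of test compound wells and 100% = no enzyme DMSO wells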
AHR activator = activators of human aryl hydrocarbon receptor | activation, % at 5 µM | AID 2796 | P35869 | 320,000 compounds, 2.5% hits | AHR-responsive luciferase reporter cells, luminescence; in the data active means activation above about 47%;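 further: 0% = vehicle wells and 100% = reference agonist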
AHR act confirm = human AHR activation, confirmation; shares compounds with AHR activator; human cells, AHR-responsive luciferase reporter, luminescence; activation, % at 9 µM; 2,300 compounds, 87% hits; AID 2845; in the data active means activation above about 49%;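 further: HepG2 hepatoma cells carrying a DRE-driven firefly luciferase reporter; 0% = vehicle wells and 100% = reference agonist wells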
PXR counter = activates human PXR in AHR activator counter-screen; cell-based PXR reporter, luciferase luminescence; shares compounds with AHR activator; 2,300 compounds, 88% hits; activation, % at 11.6 µM; AID 434939; in the data active means activation above about 11%;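 further: human hepatoma DPX-2 cells expressing full-length human PXR; 0% = DMSO and 100% = reference agonist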
Starred values were filed as active, the others as inactive; i = inactive; . = no result shown. This is a sample that favours compounds with a hit; in the whole collection about 3.9% have one here.

SMILES	CR mimetic SO	PLC-beta3 inh	PLCg1 inh	HIF activator	HGIII-sPLA2 inh	AHR activator	AHR act confirm	PXR counter
Clc1nc(-c2ccccn2)nc2scc(-c3ccccc3)c12	107	-128	-116	1	21*	80*	59*	25*
c1ccc2c(c1)CCN(c1nc3cc4c(cc3s1)OCO4)C2	114	-16	-13	3	0	103*	45	35*
COc1ccc(-c2[nH]c(-c3ccc(C)cc3)nc2SCC(=O)NCc2ccco2)cc1OC	81	4	-1	0	-3	121*	85*	12*
COC(=O)c1c(C)nc2ccccc2c1C(=O)O	103	-1	0	0	2	3	.	.
Cc1cc(-c2n[nH]c(=S)n2/N=C/c2sccc2C)n[nH]1	97	-3	2	0	19	112*	91*	25*
Cc1cc(C)c2[nH]c(O)c(N=NC3=NC(=O)CS3)c2c1	96	-2	3	0	-22	95*	118*	16*
Nc1ccc2nc(-c3ccc(Cl)cc3)[nH]c2c1	96	i	i	0	7	167*	111*	33*
O=C(c1cccc(-c2ccccc2)c1)N1CC[C@@H](N2CCC(O)CC2)[C@H](O)C1	107	-8	0	0	3	-1	.	.
COC(=O)C1CCCN(C(=O)C2CCN(S(=O)(=O)c3cccs3)CC2)C1 (stereo not given)	.	1	0	.	0	.	.	.
O=C(CN(c1ccc(F)cc1)S(=O)(=O)c1ccc2c(c1)OCCO2)NCc1ccccc1	91	2	-2	0	5	-1	.	.
COc1cc2[nH]c(-c3ccc(C)cc3)cc(=O)c2cc1OC	111	-130	-80	4	4	134*	78*	13*
COc1ccc(Oc2nc(-c3ccncc3)nc3ccccc23)cc1	98	-9	0	-1	3	17	.	.
COc1ccc2oc(C(=O)NCc3ccccc3CN3CCCC3)c(C)c2c1	113	-33	-22	.	-3	10	.	.
O=C(CSc1nc2ccccc2nc1N1CCOCC1)N1CCN(c2cccc(C(F)(F)F)c2)CC1	.	-35	-26	.	-3	.	.	.
Cn1nccc1C(=O)Nc1ccc2c(c1)OCO2	92	-9	1	3	5	104*	60*	19*
O=C(CCN1C(=O)C2C3C=CC(C3)C2C1=O)NCCc1ccccc1Cl (stereo not given)	99	2	0	0	0	10	.	.
CCc1nonc1NC(=O)c1oc2cc(Br)ccc2c1C	113	4	3	3	2	9	.	.
CC(=O)Nc1nc(-c2ccccc2)nc(C)c1C(C)=O	107	0	2	0	2	80*	105*	24*
CCOc1ccc(-c2nc(N)nc(C)c2-c2ccc(Cl)cc2)c(O)c1	91	-37	-25	0	-15	90*	79*	39*
CCNC(=O)/C(C#N)=C/c1c(N2CCN(c3ccccc3)CC2)nc2c(C)cccn2c1=O	99	-25	-17	-1	0	80*	69*	19*
Cc1ccc(-n2c(=O)[nH]cc(C(=O)Nc3ccc4c(c3)OCO4)c2=O)cc1C	102	3	2	0	-7	88*	68*	.
Cc1ccc(N/N=C(\Cc2nc3ccccc3[nH]2)c2ccccc2)cc1	76	.	.	.	.	34	.	.
O=c1oc(CCCO)cc2ccc(C#Cc3cccnc3)cc12	90	-92	-49	.	11	88*	76*	18*
Cc1ccccc1C(=O)N[C@H](C(=O)N1CCC[C@H]1C(=O)NC1CCCC1)c1ccccc1	.	4	2	.	2	.	.	.
Cc1nn(Cc2ccccc2Cl)c2sc(C(=O)Nc3nccs3)cc12	112	-51	-49	-1	-3	102*	119*	99*
COc1ccc(NC(=O)Nc2nnc(-c3cccs3)s2)cc1	103	-9	2	1	0	90*	102*	37*
Cc1ccc(C)c(NC(=S)c2nc3ccccc3s2)c1	102	2	8	1	15	83*	135*	14*
